# Laboratory results published in paper PMC7862700, “An all-to-all approach to the identification of sequence-specific readers for epigenetic DNA modifications on cytosine”.
# What was measured:
# Assay in all cases: DAPPL (digital affinity profiling via proximity ligation, sequencing); 10 mM Tris-HCl pH 7.5, 50 mM NaCl, 1 mM DTT, 4% glycerol, room temperature, 30 min; GST-TFs on glutathione beads, 16-mer random dsDNA library, 0.1% formaldehyde crosslink after washing; high values mean tight binding
# FEV = target: T1, FEV (Homo sapiens, UniProt Q99581 1-238); conditions: protein: recombinant; tags: N-terminal GST; dsDNA, one strand shown
# T1 sequence: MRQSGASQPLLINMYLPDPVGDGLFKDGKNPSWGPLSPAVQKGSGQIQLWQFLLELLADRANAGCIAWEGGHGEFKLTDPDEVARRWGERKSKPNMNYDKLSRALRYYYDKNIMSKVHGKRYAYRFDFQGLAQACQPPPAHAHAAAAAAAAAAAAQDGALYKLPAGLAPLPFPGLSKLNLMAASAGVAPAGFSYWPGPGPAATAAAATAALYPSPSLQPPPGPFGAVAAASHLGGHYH
# Method in brief: (§1)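 Yeast served to express human transcription factors as GST fusions, which were then captured on glutathione beads and labelled with DNA barcodes. Pooled with a tag-only sample, they were incubated with 200 nmole of a 16-mer random double-stranded DNA library for 30 min at room temperature in Tris/NaCl/DTT/glycerol buffer, washed, crosslinked with 0.1% formaldehyde, ligated by proximity, amplified by PCR and sequenced. Dividing each hexamer's read frequency for a factor by its frequency for the tag-only sample gives the binding signal.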
# ETV5 = ETV5 (Homo sapiens, UniProt P41161 1-510); conditions: protein: recombinant; tags: N-terminal GST; dsDNA, one strand shown
# Sequence of ETV5 (P41161 whole entry): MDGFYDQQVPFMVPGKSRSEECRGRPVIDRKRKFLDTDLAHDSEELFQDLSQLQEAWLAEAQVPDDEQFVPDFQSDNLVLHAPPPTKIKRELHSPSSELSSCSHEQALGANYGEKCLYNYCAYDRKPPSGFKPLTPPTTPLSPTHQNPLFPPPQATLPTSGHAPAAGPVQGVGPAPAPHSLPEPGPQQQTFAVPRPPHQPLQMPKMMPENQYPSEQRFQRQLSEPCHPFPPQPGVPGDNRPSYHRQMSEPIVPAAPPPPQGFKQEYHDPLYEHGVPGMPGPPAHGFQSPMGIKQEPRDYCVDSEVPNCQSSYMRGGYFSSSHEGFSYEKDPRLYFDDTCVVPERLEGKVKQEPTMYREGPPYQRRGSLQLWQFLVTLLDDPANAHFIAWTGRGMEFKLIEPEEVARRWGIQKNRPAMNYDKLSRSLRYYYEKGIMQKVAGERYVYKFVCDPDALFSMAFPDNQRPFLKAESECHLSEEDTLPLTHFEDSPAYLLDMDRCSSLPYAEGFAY
# Method in brief: as §1
# HSF1 = HSF1 (Homo sapiens, UniProt Q00613 1-529); conditions: protein: recombinant; tags: N-terminal GST; chain copies: 3; dsDNA, one strand shown
# Sequence of HSF1 (Q00613 whole entry): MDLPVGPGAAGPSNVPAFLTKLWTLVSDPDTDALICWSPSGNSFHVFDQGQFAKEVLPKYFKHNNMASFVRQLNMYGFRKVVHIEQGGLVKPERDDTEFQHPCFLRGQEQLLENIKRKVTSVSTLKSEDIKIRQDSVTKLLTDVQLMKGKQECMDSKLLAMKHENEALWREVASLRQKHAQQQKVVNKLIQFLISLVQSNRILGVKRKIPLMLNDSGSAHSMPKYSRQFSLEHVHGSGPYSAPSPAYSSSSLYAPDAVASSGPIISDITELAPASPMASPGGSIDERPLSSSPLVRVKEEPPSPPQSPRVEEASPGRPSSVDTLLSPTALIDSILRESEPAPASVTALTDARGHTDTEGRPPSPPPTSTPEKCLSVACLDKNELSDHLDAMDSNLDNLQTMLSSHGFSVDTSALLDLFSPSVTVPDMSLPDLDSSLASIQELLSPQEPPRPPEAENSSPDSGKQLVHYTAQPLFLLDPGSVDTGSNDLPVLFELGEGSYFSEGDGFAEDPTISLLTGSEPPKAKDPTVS
# Method in brief: as §1
# SPIC = target: T2, SPIC (Homo sapiens, UniProt Q8N5J4 1-248); conditions: protein: recombinant; tags: N-terminal GST; dsDNA, one strand shown
# T2 sequence: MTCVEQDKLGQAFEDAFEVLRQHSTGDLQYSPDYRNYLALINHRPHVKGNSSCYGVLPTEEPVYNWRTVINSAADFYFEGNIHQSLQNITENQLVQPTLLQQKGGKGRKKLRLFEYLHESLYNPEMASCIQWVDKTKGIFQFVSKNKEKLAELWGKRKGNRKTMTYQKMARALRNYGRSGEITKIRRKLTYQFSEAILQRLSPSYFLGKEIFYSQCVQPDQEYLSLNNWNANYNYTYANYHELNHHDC
# Method in brief: as §1
# ELF4 = ELF4 (Homo sapiens, UniProt Q99607 1-663); conditions: protein: recombinant; tags: N-terminal GST; dsDNA, one strand shown
# Sequence of ELF4 (Q99607 whole entry): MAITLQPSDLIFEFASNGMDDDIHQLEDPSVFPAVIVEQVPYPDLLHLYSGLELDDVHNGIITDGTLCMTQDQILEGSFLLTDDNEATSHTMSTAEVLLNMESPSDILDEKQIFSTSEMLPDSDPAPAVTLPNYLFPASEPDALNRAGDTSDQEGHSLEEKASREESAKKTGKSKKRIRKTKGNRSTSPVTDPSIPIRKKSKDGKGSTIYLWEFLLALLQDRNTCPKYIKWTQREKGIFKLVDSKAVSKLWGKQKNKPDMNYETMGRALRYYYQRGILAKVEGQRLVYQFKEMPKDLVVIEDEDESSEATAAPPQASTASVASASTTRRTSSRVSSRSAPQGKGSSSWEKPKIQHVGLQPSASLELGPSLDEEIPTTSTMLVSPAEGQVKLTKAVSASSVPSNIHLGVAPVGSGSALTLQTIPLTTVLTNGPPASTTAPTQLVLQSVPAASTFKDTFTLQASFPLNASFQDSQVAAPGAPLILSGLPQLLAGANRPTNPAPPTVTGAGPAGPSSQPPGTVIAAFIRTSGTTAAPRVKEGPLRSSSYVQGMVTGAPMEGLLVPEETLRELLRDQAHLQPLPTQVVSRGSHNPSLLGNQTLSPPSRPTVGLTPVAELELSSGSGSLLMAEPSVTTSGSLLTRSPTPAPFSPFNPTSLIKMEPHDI
# Method in brief: as §1
# ELK4 = target: T3, ELK4 (Homo sapiens, UniProt P28324-2 1-405); conditions: protein: recombinant; tags: N-terminal GST; dsDNA, one strand shown
# T3 sequence: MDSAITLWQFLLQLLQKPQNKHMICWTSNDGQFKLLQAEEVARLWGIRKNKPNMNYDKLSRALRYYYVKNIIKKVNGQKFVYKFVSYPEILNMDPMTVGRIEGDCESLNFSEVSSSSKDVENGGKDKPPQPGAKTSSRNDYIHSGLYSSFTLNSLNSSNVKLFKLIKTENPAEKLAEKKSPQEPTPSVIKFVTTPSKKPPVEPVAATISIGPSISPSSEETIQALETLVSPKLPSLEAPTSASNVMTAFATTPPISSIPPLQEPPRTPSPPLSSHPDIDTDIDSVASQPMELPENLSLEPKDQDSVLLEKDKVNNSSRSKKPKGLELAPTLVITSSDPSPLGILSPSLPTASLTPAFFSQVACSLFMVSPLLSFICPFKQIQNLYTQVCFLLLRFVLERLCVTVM
# Method in brief: as §1
# ETV2 = target: T4, ETV2 (Homo sapiens, UniProt O00321 1-342); conditions: protein: recombinant; tags: N-terminal GST; dsDNA, one strand shown
# T4 sequence: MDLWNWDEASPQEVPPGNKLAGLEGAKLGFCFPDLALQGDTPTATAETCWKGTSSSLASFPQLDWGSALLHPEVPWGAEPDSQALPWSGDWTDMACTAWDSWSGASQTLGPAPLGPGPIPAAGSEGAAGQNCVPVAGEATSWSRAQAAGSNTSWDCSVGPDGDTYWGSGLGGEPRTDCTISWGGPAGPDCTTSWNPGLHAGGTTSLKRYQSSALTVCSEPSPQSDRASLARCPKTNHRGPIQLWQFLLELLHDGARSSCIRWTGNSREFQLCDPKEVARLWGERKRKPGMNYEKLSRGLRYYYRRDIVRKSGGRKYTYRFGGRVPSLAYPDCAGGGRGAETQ
# Method in brief: as §1
# ELF3 = target: T5, ELF3 (Homo sapiens, UniProt P78545 1-371); conditions: protein: recombinant; tags: N-terminal GST; dsDNA, one strand shown
# T5 sequence: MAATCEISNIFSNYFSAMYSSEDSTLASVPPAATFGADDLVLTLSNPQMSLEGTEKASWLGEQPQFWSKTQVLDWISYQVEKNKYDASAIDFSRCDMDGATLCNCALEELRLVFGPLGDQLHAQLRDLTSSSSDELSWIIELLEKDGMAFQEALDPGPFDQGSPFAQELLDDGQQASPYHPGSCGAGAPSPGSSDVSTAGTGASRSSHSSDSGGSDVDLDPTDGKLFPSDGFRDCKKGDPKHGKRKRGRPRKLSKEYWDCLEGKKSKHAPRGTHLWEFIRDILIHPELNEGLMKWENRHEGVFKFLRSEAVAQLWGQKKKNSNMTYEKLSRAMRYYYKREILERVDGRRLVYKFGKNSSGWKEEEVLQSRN
# Method in brief: as §1
# CRX = CRX (Homo sapiens, UniProt O43186 1-299); conditions: protein: recombinant; tags: N-terminal GST; dsDNA, one strand shown
# Sequence of CRX (O43186 whole entry): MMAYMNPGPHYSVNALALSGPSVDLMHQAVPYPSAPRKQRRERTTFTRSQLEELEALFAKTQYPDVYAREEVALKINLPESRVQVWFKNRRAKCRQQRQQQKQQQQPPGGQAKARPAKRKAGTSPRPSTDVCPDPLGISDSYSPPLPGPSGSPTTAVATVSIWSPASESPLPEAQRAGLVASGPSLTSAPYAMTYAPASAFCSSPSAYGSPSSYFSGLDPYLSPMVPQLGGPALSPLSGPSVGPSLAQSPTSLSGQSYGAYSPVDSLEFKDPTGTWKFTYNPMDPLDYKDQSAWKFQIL
# Method in brief: as §1
# ETV1 = ETV1 (Homo sapiens, UniProt P50549 1-477); conditions: protein: recombinant; tags: N-terminal GST; dsDNA, one strand shown
# Sequence of ETV1 (P50549 whole entry): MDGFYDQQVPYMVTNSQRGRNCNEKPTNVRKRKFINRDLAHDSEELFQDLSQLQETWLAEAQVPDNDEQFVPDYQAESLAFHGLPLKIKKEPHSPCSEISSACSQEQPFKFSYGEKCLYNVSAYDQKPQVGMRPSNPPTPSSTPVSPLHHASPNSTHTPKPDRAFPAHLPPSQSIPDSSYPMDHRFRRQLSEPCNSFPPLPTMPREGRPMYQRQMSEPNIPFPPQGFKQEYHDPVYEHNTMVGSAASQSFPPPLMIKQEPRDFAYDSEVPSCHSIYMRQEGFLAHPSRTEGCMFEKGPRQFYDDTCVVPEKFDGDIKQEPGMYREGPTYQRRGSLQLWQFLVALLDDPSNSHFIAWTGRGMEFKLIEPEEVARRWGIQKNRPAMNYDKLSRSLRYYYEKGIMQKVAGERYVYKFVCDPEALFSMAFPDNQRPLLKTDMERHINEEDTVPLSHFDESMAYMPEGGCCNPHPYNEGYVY
# Method in brief: as §1
# ERF = target: T6, ERF (Homo sapiens, UniProt P50548 1-548); conditions: protein: recombinant; tags: N-terminal GST; dsDNA, one strand shown
# T6 sequence: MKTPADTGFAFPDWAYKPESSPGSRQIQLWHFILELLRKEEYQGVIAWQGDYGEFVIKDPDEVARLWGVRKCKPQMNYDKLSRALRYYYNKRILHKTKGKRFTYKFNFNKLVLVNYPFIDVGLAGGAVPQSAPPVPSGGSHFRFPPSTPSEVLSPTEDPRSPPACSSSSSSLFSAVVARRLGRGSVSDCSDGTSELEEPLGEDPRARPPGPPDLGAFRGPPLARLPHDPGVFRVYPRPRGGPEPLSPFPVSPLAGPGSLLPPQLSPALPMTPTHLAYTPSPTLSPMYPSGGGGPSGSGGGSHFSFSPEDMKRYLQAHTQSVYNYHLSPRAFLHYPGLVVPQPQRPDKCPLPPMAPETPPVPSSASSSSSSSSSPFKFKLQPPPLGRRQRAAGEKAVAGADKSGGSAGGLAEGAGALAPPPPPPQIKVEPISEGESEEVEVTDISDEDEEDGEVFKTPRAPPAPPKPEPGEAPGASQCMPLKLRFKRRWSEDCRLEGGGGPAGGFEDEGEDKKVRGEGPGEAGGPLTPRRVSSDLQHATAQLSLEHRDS
# Method in brief: as §1
# ETV3L = target: T7, ETV3L (Homo sapiens, UniProt Q6ZN32 1-361); conditions: protein: recombinant; tags: N-terminal GST; dsDNA, one strand shown
# T7 sequence: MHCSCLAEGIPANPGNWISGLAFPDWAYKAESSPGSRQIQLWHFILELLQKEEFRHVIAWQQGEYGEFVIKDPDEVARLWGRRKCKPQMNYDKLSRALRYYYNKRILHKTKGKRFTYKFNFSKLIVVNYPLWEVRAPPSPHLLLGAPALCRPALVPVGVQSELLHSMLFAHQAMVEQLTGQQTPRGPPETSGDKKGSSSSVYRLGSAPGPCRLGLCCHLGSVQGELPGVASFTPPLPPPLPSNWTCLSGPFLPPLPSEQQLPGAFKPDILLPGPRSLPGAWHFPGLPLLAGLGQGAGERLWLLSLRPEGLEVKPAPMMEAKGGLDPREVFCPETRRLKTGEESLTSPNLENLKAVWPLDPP
# Method in brief: as §1
# ETS2 = target: T8, ETS2 (Homo sapiens, UniProt P15036 1-469); conditions: protein: recombinant; tags: N-terminal GST; dsDNA, one strand shown
# T8 sequence: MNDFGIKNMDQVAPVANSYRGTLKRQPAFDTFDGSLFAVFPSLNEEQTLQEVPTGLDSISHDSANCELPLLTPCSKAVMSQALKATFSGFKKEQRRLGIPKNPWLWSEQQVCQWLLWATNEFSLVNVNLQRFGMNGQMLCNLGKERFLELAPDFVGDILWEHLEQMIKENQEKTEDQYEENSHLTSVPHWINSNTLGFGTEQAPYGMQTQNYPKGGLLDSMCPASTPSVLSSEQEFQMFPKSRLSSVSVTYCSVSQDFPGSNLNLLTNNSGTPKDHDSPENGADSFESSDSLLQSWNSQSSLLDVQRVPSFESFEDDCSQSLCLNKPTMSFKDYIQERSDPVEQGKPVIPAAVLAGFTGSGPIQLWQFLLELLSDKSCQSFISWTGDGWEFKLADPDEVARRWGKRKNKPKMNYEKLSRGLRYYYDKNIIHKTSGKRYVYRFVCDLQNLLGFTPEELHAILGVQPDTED
# Method in brief: as §1
# SPDEF = target: T9, SPDEF (Homo sapiens, UniProt O95238 1-335); conditions: protein: recombinant; tags: N-terminal GST; dsDNA, one strand shown
# T9 sequence: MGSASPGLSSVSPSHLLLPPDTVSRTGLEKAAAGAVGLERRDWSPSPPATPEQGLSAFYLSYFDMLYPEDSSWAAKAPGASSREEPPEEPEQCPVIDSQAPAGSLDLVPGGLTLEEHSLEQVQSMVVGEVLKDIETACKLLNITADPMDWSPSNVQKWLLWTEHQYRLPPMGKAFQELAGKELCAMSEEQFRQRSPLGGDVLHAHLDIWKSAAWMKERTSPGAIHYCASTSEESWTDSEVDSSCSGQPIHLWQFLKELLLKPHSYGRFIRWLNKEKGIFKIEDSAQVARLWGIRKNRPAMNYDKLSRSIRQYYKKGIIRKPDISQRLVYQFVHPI
# Method in brief: as §1
# ETV7 = target: T10, ETV7 (Homo sapiens, UniProt Q9Y603 1-341); conditions: protein: recombinant; tags: N-terminal GST; dsDNA, one strand shown
# T10 sequence: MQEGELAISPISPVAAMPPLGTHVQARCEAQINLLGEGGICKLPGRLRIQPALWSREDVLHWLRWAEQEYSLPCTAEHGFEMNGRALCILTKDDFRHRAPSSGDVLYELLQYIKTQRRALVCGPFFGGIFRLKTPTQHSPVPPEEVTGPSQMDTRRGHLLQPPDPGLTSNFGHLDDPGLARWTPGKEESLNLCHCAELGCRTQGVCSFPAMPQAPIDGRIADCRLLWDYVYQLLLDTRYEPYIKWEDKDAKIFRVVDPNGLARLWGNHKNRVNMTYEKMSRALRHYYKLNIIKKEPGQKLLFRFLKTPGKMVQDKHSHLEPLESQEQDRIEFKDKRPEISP
# Method in brief: as §1
# ELF5 = target: T11, ELF5 (Homo sapiens, UniProt Q9UKW6-2 1-255); conditions: protein: recombinant; tags: N-terminal GST; dsDNA, one strand shown
# T11 sequence: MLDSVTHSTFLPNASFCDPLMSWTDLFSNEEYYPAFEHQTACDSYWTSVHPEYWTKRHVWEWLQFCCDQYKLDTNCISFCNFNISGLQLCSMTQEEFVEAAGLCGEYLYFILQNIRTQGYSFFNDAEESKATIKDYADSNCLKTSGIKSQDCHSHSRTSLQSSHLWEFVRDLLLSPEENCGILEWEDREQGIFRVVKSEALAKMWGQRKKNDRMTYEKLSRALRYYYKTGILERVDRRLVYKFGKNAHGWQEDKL
# Method in brief: as §1
# ETV3 = target: T12, ETV3 (Homo sapiens, UniProt P41162-2 1-143); conditions: protein: recombinant; tags: N-terminal GST; dsDNA, one strand shown
# T12 sequence: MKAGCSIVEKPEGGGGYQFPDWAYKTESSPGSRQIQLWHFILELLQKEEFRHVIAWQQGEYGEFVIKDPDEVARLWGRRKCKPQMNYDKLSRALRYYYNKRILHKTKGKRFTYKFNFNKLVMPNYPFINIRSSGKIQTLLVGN
# Method in brief: as §1
# ETV6 = ETV6 (Homo sapiens, UniProt P41212 1-452); conditions: protein: recombinant; tags: N-terminal GST; dsDNA, one strand shown
# Sequence of ETV6 (P41212 whole entry): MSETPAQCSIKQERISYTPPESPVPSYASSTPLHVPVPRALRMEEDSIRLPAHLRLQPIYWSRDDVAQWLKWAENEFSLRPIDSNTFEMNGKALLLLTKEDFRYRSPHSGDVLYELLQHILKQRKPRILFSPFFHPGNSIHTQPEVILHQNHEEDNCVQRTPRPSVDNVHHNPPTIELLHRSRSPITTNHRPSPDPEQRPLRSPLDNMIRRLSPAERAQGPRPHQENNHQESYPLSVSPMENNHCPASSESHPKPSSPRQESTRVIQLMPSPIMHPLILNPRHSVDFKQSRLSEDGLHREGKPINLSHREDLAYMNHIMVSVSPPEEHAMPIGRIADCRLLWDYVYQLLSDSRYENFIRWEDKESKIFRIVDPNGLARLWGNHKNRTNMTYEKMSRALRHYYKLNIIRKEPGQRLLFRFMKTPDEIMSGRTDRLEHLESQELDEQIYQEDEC
# Method in brief: as §1
sequence,measurement,setting,value
ATTGAT,binding signal,FEV,"1.25 fold enrichment (6-mer frequency, TF over GST control)"
same,binding signal,ETV5,"1.2 fold enrichment (6-mer frequency, TF over GST control)"
same,binding signal,HSF1,"1.37 fold enrichment (6-mer frequency, TF over GST control)"
same,binding signal,SPIC,"1.42 fold enrichment (6-mer frequency, TF over GST control)"
same,binding signal,ELF4,"1.32 fold enrichment (6-mer frequency, TF over GST control)"
same,binding signal,ELK4,"1.38 fold enrichment (6-mer frequency, TF over GST control)"
same,binding signal,ETV2,"1.3 fold enrichment (6-mer frequency, TF over GST control)"
same,binding signal,ELF3,"1.22 fold enrichment (6-mer frequency, TF over GST control)"
same,binding signal,CRX,"1.46 fold enrichment (6-mer frequency, TF over GST control)"
same,binding signal,ETV1,"1.39 fold enrichment (6-mer frequency, TF over GST control)"
same,binding signal,ERF,"1.34 fold enrichment (6-mer frequency, TF over GST control)"
same,binding signal,ETV3L,"1.31 fold enrichment (6-mer frequency, TF over GST control)"
same,binding signal,ETS2,"1.29 fold enrichment (6-mer frequency, TF over GST control)"
same,binding signal,SPDEF,"1.32 fold enrichment (6-mer frequency, TF over GST control)"
same,binding signal,ETV7,"1.23 fold enrichment (6-mer frequency, TF over GST control)"
same,binding signal,ELF5,"1.27 fold enrichment (6-mer frequency, TF over GST control)"
same,binding signal,ETV3,"1.33 fold enrichment (6-mer frequency, TF over GST control)"
same,binding signal,ETV6,"1.24 fold enrichment (6-mer frequency, TF over GST control)"
